The structures appear in SMILES notation. The campaign covered roughly 69,000 compounds. About 8,600 (12%) showed an effect of 50% or more. The list comes from a sample in which strong results are over-represented; it also holds similar structures and randomly drawn compounds.

This assay concerns Plasmodium berghei. Description: Screen against P. berghei liver stage (PbLuc), transformed with Luciferase, at 10uM. In kind it is functional, HepG2. Conditions: tested at 10 uM.
For the compound `Cc1c(C(C)NC(=O)C2CCCC2)cnn1C` (stereo not given), the INHIBITION was -8.87%. The same measure for `Cc1nc(CN2CCCN(Cc3nc4ccccc4o3)CC2)no1`: -24.7%; for `CC1CN(CC(=O)NCc2ccccc2)CCN1Cc1nccn1C` (stereo not given): 22.93%; for `CC1c2ncc(COc3cccnc3)n2CCN1Cc1cnn(C)c1` (stereo not given): 34%. The result for `COCCN(C)C[C@@H]1CN(C(=O)c2ccc(OC)c(F)c2)C[C@@H]1CO` reads 0.29%. The same measure for `COc1ccc2c3c1CN(C(=O)N(C)C)CC3=CC(C)(C)CO2`: 25.3%; for `CC(=O)N1CC2(CCCN2Cc2ccc(Cl)cc2)Cc2ccccc21` (stereo not given): 46.6%; for `CCN(C(=O)CS(=O)(=O)c1cc(OC)c(OC)cc1C)C1CC1`: 33.7%.

On to `COc1ccc(C(=O)N2CCCCC2c2nccs2)c(OC)c1` (stereo not given), for which the INHIBITION came to 7.12%. For the compound `Cc1ncnc2c1CCN(CC(=O)N(C)C)CC2`, the INHIBITION is recorded as 53%. For `CCN(C)c1ccc(CNS(=O)(=O)C2CCOCC2)cc1F`, the INHIBITION is reported as 50.1%. The same measure for `CN(C)c1ncc(-c2cccc(C(N)=O)c2)c(C2CNCCO2)n1` (stereo not given): 17.3%; for `COc1ccc(C(=O)N2CC(=O)N(CC3CC3)CC(O)C2)cc1` (stereo not given): 42.7%. The same measure for `Cc1cn(CC(=O)Nc2cc(C(C)C)nn2C)cn1`: -0.273%. With `c1ccc(Cc2nc(C3CC3)nn2-c2ccc3c(c2)OCCO3)nc1`, the INHIBITION worked out at -52.4%. The result for `Cc1ccc(-c2cnnc(N3CCCC3c3nonc3C)n2)o1` (stereo not given) reads 5.67%; that for `Cc1cc2cccc(NC(=O)N3CC[C@H]4CC[C@@H](C3)N4C)c2o1`, -4.01%.

Turning to `COCCNC(=O)[C@@]12CCO[C@@H]1CCN(Cc1scnc1C)C2`, the INHIBITION is listed as 8.67%.

Turning to `Cc1cc(NC(=O)CN2C(=O)CC(C)(C)c3ccccc32)no1`, the INHIBITION is 29.7%.

Turning to `COc1cccc([C@@H]2CCN(Cc3cccc(C)n3)C[C@H]2O)c1`, the INHIBITION was determined as -3.83%.

For the compound `O=C(OCc1cc(=O)n2cc(Br)ccc2n1)c1ccc2c(c1)OCO2`, the INHIBITION came to 19.8%. The result for `Cn1ccnc1CN1CCC2(CC1)COC2` reads 61.3%; that for `Cc1cnn(CC(=O)N2CCC(c3ccn4nccc4n3)CC2)c1`, 32.7%; that for `CSc1ncn(-c2nc(N(C)C)nc(N(C)C)n2)n1`, 21.2%. The result for `CNC(=O)NC(=O)C(NCc1ccccc1)c1ccccc1` (stereo not given) reads 24.8%; that for `OC(COCc1ccccc1)CSc1nnc2ccccn12` (stereo not given), 42.6%; that for `C=CNC(=O)c1nnc2ccc(N3CCOCC3)cc2n1`, 11%. Consider `CC(C)OCCCN(Cc1ccncc1)Cc1cc(F)cc(F)c1`, for which the INHIBITION is -26.2%.

For `CCS(=O)(=O)N1CCc2nc(C3CCN(C(=O)C4CC4)C3)nc(O)c2C1` (stereo not given), the INHIBITION was determined as 30.4%. The same measure for `CCCn1nnnc1COc1cc(OC)ccc1C(=O)OC`: 18.4%; for `CCC[C@H]1CN(S(=O)(=O)c2ccc(-c3c(C)noc3C)s2)C[C@@H]1N`: 72.6%. As to `Cc1cnn(CC(C)Nc2cnc3ccccc3n2)c1` (stereo not given), the INHIBITION was determined as -26.8%. On to `O=S(=O)(c1ccccc1Cl)N1CCc2nc(C3CCNCC3)ncc2C1`, for which the INHIBITION is reported as 75.6%.

As to `CCC(C(=O)NC(C)(C)C)n1ccc2ncccc2c1=O` (stereo not given), the INHIBITION is 20.9%. As for `CCn1nc(C)cc1C(=O)NCc1cc(N(C)C)nc2ccccc12`, the INHIBITION came to 54.4%. The same measure for `O=C(NC1CC1)c1cc(NC(=O)N2CCCC2)ccc1Cl`: 31.9%. In the case of `O=C(Cc1cccc(O)c1)NCCNc1nccc(C(F)(F)F)n1`, the INHIBITION came to 0.71%. The result for `Cn1cc(-c2nc(CN3CCN(CCO)CC3)cs2)cn1` reads -0.847%; that for `CCNC(=O)[C@@H]1C[C@@H](NC(=O)c2cc(C)on2)CN1Cc1ccccn1`, 54.8%; that for `COC(=O)CCCNC(=O)N1CCc2c(F)ccc(F)c2C1`, 28.7%. As for `c1cncc(CNc2cncc(C3CCCN3)n2)c1` (stereo not given), the INHIBITION is 6.26%. The result for `N#CCCn1nc(C(F)(F)F)c2c1CCC2` reads 57.5%; that for `CCSCc1cccc(NCc2cccnc2)c1`, 61.6%. As to `COCCN1C[C@@H]2CC[C@H]1CN(C(=O)c1ccc(Cl)cc1)C2`, the INHIBITION was 66.1%. Regarding `Clc1ccc(CN2CCCC(Cn3cncn3)C2)c2ncccc12` (stereo not given), the INHIBITION is reported as 35.1%. `CCN1CCCCC1C(=O)N1CCc2onc(-c3ccc(Cl)cc3)c2C1` (stereo not given): the INHIBITION amounted to 20.2%.

With `Cc1cc(CN(C)C(=O)c2ccc(F)c(C(F)(F)F)c2)no1`, the INHIBITION is on record as 23.5%. Take `OC(COCc1ccccc1)CSc1nnc(C2CC2)n1C1CC1` (stereo not given): the INHIBITION came out at 52.8%.

Turning to `COc1ccc(OCc2nc(C(=O)N3CC(O)C3)co2)cc1`, the INHIBITION turned out to be 33.5%. The same measure for `CN(C)C(=O)C1CCN(c2cncc(-n3cccn3)n2)CC1`: 41.4%; for `CN(C)C(=O)CN1C[C@H]2CC[C@@H](C1)N(C(=O)Cc1ccccc1Cl)C2`: 25.1%. The same measure for `O=C(c1ccc2c(c1)OCO2)N1CCCSCC1CN1CCCC1` (stereo not given): 3.16%; for `CCc1nc(CNc2cc(Cl)ccc2OCC2CCCO2)no1` (stereo not given): 93.1%; for `Fc1ccc(N2CCOC(Cc3cccnc3)C2)cc1` (stereo not given): 7.52%.

`Cn1ncc(NC(=O)Cn2ccc(-c3cccc(F)c3)n2)n1`: the INHIBITION was 7.39%. `CCOCCN1CCN(c2ncccc2C#N)CC1CC` (stereo not given): the INHIBITION is reported as 4.03%. The same measure for `Cc1nn(C)c2nc(N3CCN(Cc4nccn4C)CC3)sc12`: 37.6%; for `Nc1cc(CCC2CN(Cc3ccc4c(c3)OCCO4)CCO2)ccn1` (stereo not given): 69.3%; for `CN(C)CCn1nc(C2CCN(S(=O)(=O)N(C)C)C2)c2cccnc21` (stereo not given): 6.33%. Take `CN(C)C(=O)CCC[S+]([O-])Cc1cc(Cl)ccc1Cl` (stereo not given): the INHIBITION stood at 57.3%. The result for `Cc1cc(CN(C)C(=O)NCC(C)N2CCc3ccccc32)no1` (stereo not given) reads 15.6%; that for `O[C@@H]1CC(CNCC2CCCC2)(COc2cccnc2)C[C@@H]1O` (stereo not given in full), -23.9%.

With `Cn1cnnc1SCC(=O)NC1CC(=O)N(CCc2ccccc2)C1` (stereo not given), the INHIBITION worked out at -6.18%. For the compound `O=C1CC(c2ccncc2)C2(CCN(C(=O)NC3CC3)CC2)N1` (stereo not given), the INHIBITION worked out at 33.4%. The same measure for `CN1CCN(c2ccc(C(=O)N3CCCC(c4ncc[nH]4)C3)cc2)CC1` (stereo not given): 3.3%. Regarding `O=c1n(CCSCCOc2ccc(Br)cc2)nc2ccccn12`, the INHIBITION is listed as 2.49%. The result for `Cn1ccc(C(=O)NCc2ccc(N3CCCCCC3)nc2)cc1=O` reads 17.4%. As to `O=S(=O)(Cc1ccccc1)c1nnc(N2CCOCC2)s1`, the INHIBITION worked out at 0%. Consider `CSc1ccc(CN(C(=O)c2cc[nH]n2)C2CC2)cc1`, for which the INHIBITION is 59.1%. The result for `Cc1ccc(S(=O)(=O)NC[C@H]2OC[C@@H](NCc3ccccc3)[C@@H]2O)cc1` reads 20.7%; that for `CC(C)NC(=O)Nc1ccc(-c2nc3c([nH]2)CCNC3)cc1`, -100%. The result for `COc1ccccc1C1(CNCc2cccc(O)c2)CCOCC1` reads 51.3%; that for `CCc1[nH]c2c(CNC(=O)C3CNC(=O)C3)cc(C)cc2c1C` (stereo not given), 25.8%; that for `CN(C)c1ccnc(C2CCCN2)n1` (stereo not given), 10.45%.

On to `CCn1ccnc1CN1CCC(CCC(=O)Nc2ccccc2Cl)CC1`, for which the INHIBITION is 71.8%. The result for `Cc1nn(C)c2c(=O)n(Cc3ccccc3)nnc12` reads 28.89%; that for `COc1ccc(F)cc1C(=O)N1CCn2c(nnc2C(F)(F)F)C1`, 6.33%. The same measure for `CCc1nc(CN2CCCN(c3ncnc4ccsc34)CC2)no1`: 91.1%; for `CCc1onc(C)c1C(=O)N1CCC(c2cc3ncccc3cn2)CC1`: 17.1%.

Regarding `CN(Cc1cc2n(n1)CCN(C(=O)c1cccnc1)C2)Cc1nccs1`, the INHIBITION is recorded as -10.6%. The same measure for `CC(C1CCN(Cc2cnn(C)c2C2CC2)CC1)N1CCCC1` (stereo not given): 40.9%; for `CN1CCOC(CN(C(=O)COc2ccccc2)c2nccs2)C1` (stereo not given): -2.53%. `Cc1cccc(-c2noc(CN3CC(n4cccn4)C3)n2)c1`: the INHIBITION was 14.1%. On to `CC(C)Oc1ncccc1CNC(=O)N1CCSCC1`, for which the INHIBITION was 9.14%. In the case of `Cc1nc(CN(C)Cc2nc(-c3ccccc3)no2)co1`, the INHIBITION is 14.3%. The same measure for `Cn1nc(CN2CCCC2)c2c1CN(C(=O)c1cccnc1)CC2`: -31.3%; for `Cc1ncsc1CN1C[C@H](OCC(C)C)[C@H]2OCCC[C@H]21`: -37.9%; for `Cc1ccsc1C(=O)N1Cc2ncn(C)c2C(COCC2CC2)C1` (stereo not given): 11.4%. The same measure for `Cc1cc(C(F)(F)F)cc(=O)n1Cc1nc(C(C)C)no1`: 23%; for `CCn1cc(CN2CCCC(c3[nH]ncc3S(C)(=O)=O)C2)cn1` (stereo not given): 57.2%; for `COc1ccc(CNC(C)c2ccccc2Cl)c(OC)c1OC` (stereo not given): 48.3%. Turning to `O=C(NC1CC1)N1C[C@@H]2CCN(C(=O)c3cscn3)[C@@H]2C1`, the INHIBITION is recorded as -1.28%. In the case of `CCOCCC(=O)Nc1ccnn1-c1ccc(Cl)cc1`, the INHIBITION is listed as 12.9%. The result for `Cc1noc(C)c1-c1nc(C2CCCN(C(=O)C(C)C)C2)ccc1CO` (stereo not given) reads 48.1%. The same measure for `CC(O)(CNC(=O)NCCc1ccc2c(c1)CCO2)c1ccsc1` (stereo not given): 30.8%; for `Cc1cccc(CN2C[C@@H]3CN(C(=O)c4ccsc4)C[C@@H]3C2=O)n1`: 23.6%. The result for `CC(=O)N1CCN(Cc2ccco2)CC2(CC(=O)N(C)C2)C1` (stereo not given) reads 19.8%; that for `O=C(c1cc(C2CC2)[nH]n1)N1CCN(Cc2ccncc2)CC1`, -0.113%; that for `CC(=O)Nc1sccc1C(=O)C(C)(C)C`, 77.7%.

Take `CN(Cc1cccc2cnccc12)C(=O)CCc1n[nH]c2c1CCCC2`: the INHIBITION is reported as 34.9%. Turning to `CCOc1c(F)cccc1C(=O)N(C)CCc1ccccn1`, the INHIBITION is recorded as 24.7%. For the compound `Cc1cnc(C)c(N2CCN(CCCc3[nH]nc(C)c3C)CC2)n1`, the INHIBITION is 30.3%.

In the case of `CCC(=O)Nc1ccc2c(c1)C1(CCOCC1)CN2CCF`, the INHIBITION turned out to be 10.4%.

For `CCn1cnnc1CNC(=O)NC(c1ccc(OC)cc1)C1CC1` (stereo not given), the INHIBITION worked out at 32.5%. In the case of `COc1ccccc1OCC(=O)NS(=O)(=O)c1ccc(Cl)cc1F`, the INHIBITION was 29.5%.

The record behind these values is ChEMBL document CHEMBL4513216, “Probing the Open Global Health Chemical Diversity Library for Multistage-Active Starting Points for Next-Generation Antimalarials” (ACS Infect Dis, 2020).
